# From PubChem BioAssay
# GLP-1R agonist – activates the human GLP-1 receptor | Potency, µM (series often up to 45.6 µM), hits mostly activators | HEK293 GLP-1R CRE-luciferase, luminescence, 4-6 h; cells express a hypersensitive GLP-1R form | 380,000 compounds, 0.007% hits | P43220
# Target sequence (P43220 whole entry, looked up): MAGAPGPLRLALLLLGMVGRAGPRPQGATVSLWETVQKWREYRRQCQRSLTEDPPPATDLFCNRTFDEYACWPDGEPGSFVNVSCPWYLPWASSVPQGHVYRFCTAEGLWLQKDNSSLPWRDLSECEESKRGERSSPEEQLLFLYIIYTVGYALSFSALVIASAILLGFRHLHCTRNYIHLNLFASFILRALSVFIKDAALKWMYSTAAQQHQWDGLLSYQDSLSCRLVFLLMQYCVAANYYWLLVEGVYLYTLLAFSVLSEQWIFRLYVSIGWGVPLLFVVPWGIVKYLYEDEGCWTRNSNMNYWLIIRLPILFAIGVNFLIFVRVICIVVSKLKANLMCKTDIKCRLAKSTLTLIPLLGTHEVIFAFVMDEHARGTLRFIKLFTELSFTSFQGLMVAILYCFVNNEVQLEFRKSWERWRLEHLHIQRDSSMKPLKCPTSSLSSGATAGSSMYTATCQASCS
# HEK293 tox – cytotoxicity in counter-screen for GLP-1R inverse agonists; Potency, µM (doses to about 38.3 µM), actives largely listed as inhibitors; HEK293 cAMP-luciferase reporter cells, luminescence, 24 h; 410,000 compounds, 0.13% hits;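 further: loss of luciferase light is scored as toxicity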
#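 A 23 nL compound transfer followed 12 hours of cell culture at 37 deg C; exposure then lasted 24 hr. Luciferase assay detection reagent was dispensed and plates read for luminescence after a 12 min room-temperature wait.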
# GLP-1R inv ag – GLP-1 receptor (human) inverse agonism; HEK293 GLP-1R CRE-luciferase, luminescence, 24 h; GLP-1R form is constitutively active; Potency, µM (series often up to 38.3 µM), actives largely listed as inhibitors; 410,000 compounds, 1.6% hits; AID 624417; further: nearly all actives have a fitted effect of over 55% in size
#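 HEK293 cells stably co-expressing constitutively active GLP-1R and a cAMP-responsive luciferase reporter were seeded in DMEM with 10% Nu serum, given compounds after 12 h, and incubated 24 h at 37 deg C. Luminescence was then read.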
# ClpP mod – qHTS Assay for Activators of ClpP | 340,000 compounds, 1.9% hits | Potency, µM (titrated, usually from 57.5 µM) | purified B. subtilis ClpP, FRET peptide cleavage, 20 min | AID 651965, 2013 | ATP-dependent Clp protease proteolytic subunit (Bacillus subtilis (strain 168)), P80244; active means well fitted falling curve with a large enough effect; inconclusive means small, poorly fitted or top-dose-only effect; inactive means no such curve, though single readings can be large or run the other way; further: the source files actives as falling curves though it sought activators and does not explain the sign; nearly all actives have a fitted effect of over 65% in size
# Target sequence (P80244 whole entry, looked up): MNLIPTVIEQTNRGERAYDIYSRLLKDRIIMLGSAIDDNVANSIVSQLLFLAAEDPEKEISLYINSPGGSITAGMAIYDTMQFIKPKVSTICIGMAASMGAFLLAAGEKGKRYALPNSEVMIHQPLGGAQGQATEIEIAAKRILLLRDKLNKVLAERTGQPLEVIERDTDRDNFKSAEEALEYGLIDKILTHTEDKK
#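 FRET quenching reversal measured ClpP activation: 10 microg/mL B. subtilis ClpP at pH 8 with the FRET-FV decapeptide, read at 430 nm after 320 nm excitation. The 20-min minus 0-min signal was scaled between DMSO/no-enzyme wells and ADEP (5.8 microM final).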
# A number is an active result; i = inactive; ? = inconclusive; nt = no result given; [ ] = another dose, or the depositor's remark. In the library only some 3.2% were active in any assay of this set; here they are far more common. Unless noted, the call rests on the fitted dose curve; in most records, active means well fitted curve in the direction sought with a large enough effect; inconclusive means small, poorly fitted or top-dose-only effect, or another doubt; inactive means no such curve, though single readings can be large; an effect the other way counts as inactive or inconclusive.
SMILES,GLP-1R agonist,HEK293 tox,GLP-1R inv ag,ClpP mod
CCO[C@H]1OC(C(=O)N2CCOCC2)=C[C@@H](c2ccc(C(F)(F)F)cc2)[C@@H]1CCCO,i,i,i,i
CC(C)[C@H](NC(=O)c1ccccc1Cl)C(=O)OCc1cc([N+](=O)[O-])cc2c1OCOC2,i,i,i,22.4µM
CN(C)CCCNc1cc(N2CCN(C)CC2)ncn1,nt,nt,nt,i
CCc1ccc(-n2nc(CO)c(C(=O)NCC(c3ccccc3)c3ccccc3)n2)cc1,nt,i,i,?
COc1ccc(-c2cc(-c3ccccc3)n3ncnc3n2)cc1,i,i,i,32µM
CCOc1ccc(-c2nn(CC(=O)NC3CCCC3)c3c2cnc2ccc(F)cc23)cc1,nt,i,i,i
Cc1ccc(S(=O)(=O)c2nnn3c2nc(Nc2cccc(C)c2)c2ccccc23)cc1,i,i,i,i
CSc1ccc(CN(C)C(=O)c2cc(S(=O)(=O)NCc3ccccc3)ccc2C)cc1,i,i,?,i
Cc1ccc(S(=O)(=O)c2ccc([N+](=O)[O-])o2)cc1,i,5.6µM,?,i
COc1ccc(CNC(=O)CCc2nc3cccnc3n2Cc2ccccc2)cc1,nt,i,i,i
O=C1C=CC(=O)N1c1cccc(-c2ccccc2)c1,i,13µM,?,i
COc1ccc(NC(=O)CSc2oc(-c3cccs3)nc2S(=O)(=O)c2ccc(Br)cc2)c(OC)c1,nt,i,i,i
Cc1sc2nc3c4ccccc4c(NCc4ccco4)nn3c(=O)c2c1C,i,i,i,25µM
O=C(Cn1nnc(-c2ccc(C(F)(F)F)cc2)n1)NCCc1ccccc1,i,i,i,i
CNC[C@H](O)c1cccc(O)c1,?,i,i,i
COc1ccc2c(C)cc(SCC(=O)Nc3c(C)n(C)n(-c4ccccc4)c3=O)nc2c1,i,i,i,25µM
CN(C)c1ccc(CN(CC2CCCO2)C(=O)COc2ccc(Cl)cc2)cc1 (centres undefined),nt,i,i,i
O=C(Cc1cccs1)Nc1nc2c(s1)CCCC2,i,i,i,i
Cc1nc(N2CCCCC2)c2c(C)c(C(=O)Nc3ccc4c(c3)OCCO4)sc2n1,i,i,5.6µM,i
O=C(Cn1cc(SCc2c(F)cccc2Cl)c2ccccc21)N1CCCCC1,nt,i,i,i
N#Cc1c(NC(=O)CSc2nc(-c3ccccc3)cc(C(F)(F)F)n2)sc2c1CCC2,i,i,i,25.1µM
COc1ccc(N2C(=O)CCC(C(=O)N3CCCCC3)C2c2ccc(F)cc2)cc1 (centres undefined),i,i,?,13µM
CCn1c(CCCOc2ccc(Cl)cc2Cl)nnc1SCC(=O)Nc1cc(F)ccc1C,i,i,11.2µM,i
Cc1ccc(NC(=O)Cn2nnc3sc4c(c3c2=O)CCCC4)c(C)c1,nt,i,i,i
Cc1ccc(Cl)cc1NC(=O)c1cc(-c2ccc3c(c2)OCCO3)on1,nt,i,i,?
SMILES,GLP-1R agonist,HEK293 tox,GLP-1R inv ag,ClpP mod
Cc1nc(N2CCN(c3ccccn3)CC2)c2c(C)c(C(=O)Nc3c(C)cc(Br)cc3C)sc2n1,i,i,2µM,?
CCn1c(-c2ccco2)n[nH]c1=S,i,i,i,?
CC1(C)CC(=O)C2=C(C1)c1c(ccc3ccccc13)NC2c1ccco1 (centres undefined),i,i,i,25µM
CCOc1ccccc1NC(=O)c1ccc2c(Cl)c3c(nc2c1)CCC3,i,i,i,i
COc1ccc(C2c3ccc4ccccc4c3Oc3ncn(CCN(C)C)c(=N)c32)cc1 (centres undefined),i,?,4µM,nt
Cc1ccc(CCNS(=O)(=O)c2c(C)nc3sc(C)c(C)n3c2=O)cc1,nt,i,i,6.3µM
O=C(NCC(c1ccco1)N1CCCCC1)c1ccc(S(=O)(=O)Nc2ccccc2Cl)cc1 (centres undefined),i,i,?,i
CCOC(=O)/C(=C/c1c2ccccc2cc2ccccc12)NC(=O)c1ccccc1,i,i,4.47µM,i
Cc1nc(N2CCN(c3ccccn3)CC2)c2c(C)c(C(=O)Nc3c(F)cc(F)cc3Br)sc2n1,i,i,4.5µM,i
COc1ccc(-c2nnc(SCC(=O)Nc3ccc(C)c(C)c3)s2)cc1,nt,i,i,i
CCc1nc(N2CCOCC2)c(C#N)c2c1CCCC2,i,i,?,i
Cc1ccc(CNC(=O)c2ccc(CS(=O)(=O)Cc3ccc(F)cc3)o2)cc1,nt,i,i,i
Cc1cccc(C)c1Nc1c(-c2ccsc2)nc2cccc(C)n12,nt,i,i,35µM
Fc1ccc(Nc2nc(NCc3ccco3)c3ccccc3n2)cc1,i,?,3.5µM,i
CCN(CC)S(=O)(=O)c1ccc(-c2nnc(SCC(=O)Nc3nc(C)cs3)o2)cc1,i,i,i,i
Cc1ccc(N=Nc2c(C)[nH]n(C(N)=S)c2=O)cc1C,i,?,0.501µM,i
CC(=O)c1ccc(NC(=O)CCc2c(C)nc3cc(-c4ccc(Cl)cc4)nn3c2C)cc1,i,i,i,?
CS/C(=N\S(=O)(=O)c1cccs1)Nc1cccc(Cl)c1C,i,i,?,i
CC(C)c1nnc(NC(=O)C2CCN(C(=O)C(C)(C)C)CC2)s1,nt,nt,nt,i
CCC(=O)Nc1cccc(C2=NOC3(C2)C[C@@H](C(N)=O)N(C(=O)C(c2ccccc2)c2ccccc2)C3)c1 (some centres undefined),i,i,i,i
COc1ccc(-c2c3c(=O)n(C)c(=O)n(C)c3cn2-c2ccccc2O)cc1,i,i,i,i
CC1(c2ccc(O)cc2)NC(=O)N(c2ccccc2)N1 (centres undefined),i,i,3.2µM,nt
Cc1ccc(NC(=O)c2cc([N+](=O)[O-])ccc2NCc2cccnc2)cc1Cl,i,?,?,i
CCOc1ccc(-c2cc(C(=O)N3CCC(C)CC3)c3ccccc3n2)cc1,i,i,i,32µM
CC1=NNC(=O)/C1=C\c1cn(-c2ccccc2)nc1-c1cccs1,i,7.9µM,?,i
SMILES,GLP-1R agonist,HEK293 tox,GLP-1R inv ag,ClpP mod
Cc1ccc(C)c2sc(NC(=O)c3ccc(S(=O)(=O)N4CCC(C)CC4)cc3)nc12,i,i,i,i
CCCn1cc(S(=O)(=O)c2ccccc2)c(=O)c2cc(F)c(N3CCCCCC3)cc21,nt,i,?,28µM
COc1cc(NC(=O)CSc2nccn2C)cc(OC)c1OC,i,i,i,i
Cc1ccc(N(CC(=O)Nc2cc(Cl)ccc2Oc2ccccc2)S(C)(=O)=O)c(C)c1,i,i,7.1µM,i
Cc1cccc(N2CCN(c3nc4ccccc4c4nc(-c5ccccc5)nn34)CC2)c1C,nt,i,i,i
Cc1occc1C(=O)N1CCN(C(c2ccccc2)c2ccccc2)CC1,i,i,?,i
COc1ccc(-n2c(C(C)n3nc(C)c([N+](=O)[O-])c3C)n[nH]c2=S)cc1 (centres undefined),i,i,i,i
Cc1c(C#N)c(NC(=O)CCl)n(Cc2cccs2)c1C,i,?,5.6µM,i
